Drawing on PubChem BioAssay (NCATS), this text covers Potency and outcome for 16 compounds.

Assay [1] in a line: qHTS of pediatric cancer cell lines to identify multiple opportunities for drug repurposing: Confirmatory screen for SJ-GBM2 cells (AID 1347116). Note: nearly all actives have a fitted effect of over 60% in size. Note: potency is the fitted concentration of half-maximal effect. The essentials:
(§1)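 Viability measured as metabolically active cells via CellTiter-Glo luminescence following 48 hours of compound exposure, 11-point dilutions in confirmatory testing. 500-1,000 cells/well plated 5 hours before dosing; controls were DMSO and 2.3 µM bortezomib.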

Assay [2] in a line: qHTS of pediatric cancer cell lines to identify multiple opportunities for drug repurposing: Confirmatory screen for Rh41 cells (AID 1347123).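 Note: 48 h compound exposure; nearly all actives have a fitted effect of over 60% in size.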 Note: potency is the fitted concentration of half-maximal effect. The procedure, abridged: (§2)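 Viability after 48 h compound treatment at 37C, 500-1,000 cells/well, read as ATP luminescence with CellTiter-Glo. Primary screens used 11-point (MIPE, 0.78 nM-46 µM) or 8-point (NPC, 0.59 nM-46 µM) final concentrations; follow-up screens used 11-point dilutions.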

Assay [3] can be described thus: qHTS of pediatric cancer cell lines to identify multiple opportunities for drug repurposing: Confirmatory screen for RD cells (AID 1347124).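 Note: potency is the fitted concentration of half-maximal effect; cells exposed to compound for 48 h before viability readout; nearly all actives have a fitted effect of over 65% in size.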 The procedure, abridged: as §2
(In general: In qHTS, concentration-response curves come from the screen itself.)

Assay [4] in a line: qHTS of pediatric cancer cell lines to identify multiple opportunities for drug repurposing: Confirmatory screen for Rh30 cells (AID 1347126). Note: potency is the fitted concentration of half-maximal effect; nearly all actives have a fitted effect of over 55% in size. The essentials: as §2
Assay [5] is described as follows: qHTS of pediatric cancer cell lines to identify multiple opportunities for drug repurposing: Confirmatory screen for LAN-5 cells (AID 1347113). Note: nearly all actives have a fitted effect of over 65% in size. Note: potency is the fitted concentration of half-maximal effect. The essentials:
as §2

Assay [6] in a line: qHTS of pediatric cancer cell lines to identify multiple opportunities for drug repurposing: Confirmatory screen for DAOY cells (AID 1347114). Note: nearly all actives have a fitted effect of over 65% in size. Note: potency is the fitted concentration of half-maximal effect. The essentials: as §1
The nature of assay [7]: qHTS of pediatric cancer cell lines to identify multiple opportunities for drug repurposing: Confirmatory screen for TC32 cells (AID 1347118).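 Note: cells exposed to compound for 48 h before the read; nearly all actives have a fitted effect of over 65% in size.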 Note: potency is the fitted concentration of half-maximal effect. The procedure, abridged:
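TC32 cells, 500-1,000/well in growth medium, compound-treated 48 h at 37 °C; viability from CellTiter-Glo luminescence. Primary screen: MIPE 11-point (0.78 nM–46 µM final), NPC 8-point (0.59 nM–46 µM final); confirmatory at 11-point dilutions.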

A short description of assay [8]: qHTS of pediatric cancer cell lines to identify multiple opportunities for drug repurposing: Confirmatory screen for MG 63 (6-TG R) cells (AID 1347119). Note: potency is the fitted concentration of half-maximal effect; nearly all actives have a fitted effect of over 55% in size. The procedure, abridged: as §2
Assay [9] in a line: qHTS of pediatric cancer cell lines to identify multiple opportunities for drug repurposing: Confirmatory screen for control Hh wild type fibroblast cells (AID 1347121). Note: nearly all actives have a fitted effect of over 70% in size. The procedure, abridged: as §2
Assay [10] can be described thus: qHTS of pediatric cancer cell lines to identify multiple opportunities for drug repurposing: Confirmatory screen for U-2 OS cells (AID 1347122). The procedure, abridged:
as §2

Assay [11] is described as follows: qHTS of pediatric cancer cell lines to identify multiple opportunities for drug repurposing: Confirmatory screen for Rh18 cells (AID 1347125). Note: nearly all actives have a fitted effect of over 55% in size. Note: potency is the fitted concentration of half-maximal effect. The procedure, abridged: as §2
Assay [12] is described as follows: qHTS of pediatric cancer cell lines to identify multiple opportunities for drug repurposing: Confirmatory screen for Saos-2 cells (AID 1347127). Note: nearly all actives have a fitted effect of over 60% in size. Note: potency is the fitted concentration of half-maximal effect. The procedure, abridged:
as §2

Assay [13] can be described thus: qHTS of pediatric cancer cell lines to identify multiple opportunities for drug repurposing: Confirmatory screen for SK-N-SH cells (AID 1347129).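 Note: cells exposed to compound for 48 h before viability read; nearly all actives have a fitted effect of over 60% in size.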 Note: potency is the fitted concentration of half-maximal effect. The procedure, abridged:
as §2

Assay [14] concerns Zika virus NS2B-NS3 protease (linked construct). Kind of assay: Confirmatory screen NINDS AMC qHTS for Zika virus inhibitors (AID 1347152). Note: nearly all actives have a fitted effect of over 70% in size. Note: potency is the fitted concentration of half-maximal effect. The procedure, abridged: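 IC50s from 4-parameter Hill fits of percent inhibition, based on AMC fluorescence gain (340/450 nm) over 15 min with 10 microM Bz-Nle-KRR-AMC. Enzyme: 1 nM linked NS2B-NS3 in Tris-HCl pH 8.0; 15-min compound preincubation.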

Assay [15] can be described thus: qHTS of pediatric cancer cell lines to identify multiple opportunities for drug repurposing: Confirmatory screen for OHS-50 cells (AID 1347128).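 Note: compound exposure lasted 48 h at 37 degrees C; nearly all actives have a fitted effect of over 55% in size.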 Note: potency is the fitted concentration of half-maximal effect. The essentials:
as §2

Assay [16] can be described thus: qHTS of pediatric cancer cell lines to identify multiple opportunities for drug repurposing: Confirmatory screen for BT-37 cells (AID 1347117). The following applies: BT-37 pediatric cancer cells, viability; activity change, negative = cytotoxic: at 45.9 µM (top of the series). The procedure, abridged: as §2
Assay [17] is described as follows: qHTS of pediatric cancer cell lines to identify multiple opportunities for drug repurposing: Confirmatory screen for NB-EBc1 cells (AID 1347115).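 Note: cells exposed to compound for 48 h before the viability read; nearly all actives have a fitted effect of over 45% in size.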 Note: potency is the fitted concentration of half-maximal effect. The essentials:
as §2

The target of a further assay is Furin (Homo sapiens) (UniProt P09958). Kind of assay: Furin counterscreen qHTS for Zika virus inhibitors (AID 1347149). Note: nearly all actives have a fitted effect of over 70% in size. Note: potency is the fitted concentration of half-maximal effect. The procedure, abridged: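 Fluorogenic cleavage of BOC-RVRR-AMC (2 microM final, Km ~15 µM) was monitored (ex 340, em 450 nm) at 37C after 15 min RT preincubation of 5 nM furin with compounds in HEPES pH 7.0 buffer with CaCl2 and Triton X-100. Percent inhibition was fitted to a 4-parameter Hill curve.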
Chain of Furin (Homo sapiens) (P09958 whole entry, looked up): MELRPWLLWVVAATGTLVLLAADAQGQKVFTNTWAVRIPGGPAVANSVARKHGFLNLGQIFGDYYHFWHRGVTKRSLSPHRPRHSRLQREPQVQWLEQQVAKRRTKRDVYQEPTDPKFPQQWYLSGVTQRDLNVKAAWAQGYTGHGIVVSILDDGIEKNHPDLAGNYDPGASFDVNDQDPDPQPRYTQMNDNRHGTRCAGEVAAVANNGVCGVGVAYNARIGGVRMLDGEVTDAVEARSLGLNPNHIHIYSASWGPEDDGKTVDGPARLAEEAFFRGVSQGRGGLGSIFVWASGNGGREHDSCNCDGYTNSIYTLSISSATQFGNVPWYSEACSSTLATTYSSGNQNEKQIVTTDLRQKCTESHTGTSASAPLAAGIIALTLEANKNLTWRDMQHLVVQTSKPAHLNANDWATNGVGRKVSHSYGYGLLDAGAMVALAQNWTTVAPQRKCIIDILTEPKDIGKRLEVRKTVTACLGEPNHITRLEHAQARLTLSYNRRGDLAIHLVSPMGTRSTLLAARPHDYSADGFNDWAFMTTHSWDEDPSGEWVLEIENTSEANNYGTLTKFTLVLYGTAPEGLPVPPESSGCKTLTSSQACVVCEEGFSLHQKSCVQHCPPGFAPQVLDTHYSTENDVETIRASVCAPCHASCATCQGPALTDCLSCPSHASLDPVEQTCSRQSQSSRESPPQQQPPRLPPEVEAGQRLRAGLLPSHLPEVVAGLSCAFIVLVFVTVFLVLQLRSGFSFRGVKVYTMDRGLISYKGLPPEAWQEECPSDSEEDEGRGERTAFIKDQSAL

The test system of assay [18] is Zika virus NS2B-NS3 protease (unlinked). Kind of assay: Optimization of GU AMC qHTS for Zika virus inhibitors: Unlinked NS2B-NS3 protease assay (AID 1347151). Note: nearly all actives have a fitted effect of over 80% in size. The procedure, abridged:
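Fluorescence gain (340/450 nm) over 15 min at room temperature, ~20% conversion, gave percent inhibition fitted to a 4-parameter Hill equation; enzyme was unlinked NS2B-NS3 (25 nM final), pH 8.0 Tris buffer.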

Molecules are shown by their SMILES. Inconclusive results are not listed. Activity calls are given as the source filed them. Calls come from the whole dose curve; as a rule, active = well fitted curve in the direction sought with a large enough effect; inconclusive = small, poorly fitted or top-dose-only effect, or another doubt; inactive = no such curve, though single readings can be large; an effect the other way counts as inactive or inconclusive.

As to `CCOc1cc2ncc(C#N)c(Nc3ccc(OCc4ccccn4)c(Cl)c3)c2cc1NC(=O)C=CCN(C)C`, the Potency in assay [1] is 4.14 µM (active); in [2] it was 2.93 µM (active); in assay [3], 2.33 µM (active); in [4], 5.85 µM (active).
Consider `Cc1nc(NC(=O)N2CCC[C@@H]2C(N)=O)sc1-c1ccnc(C(C)(C)C(F)(F)F)c1`, for which the Potency is 2.93 µM (active) in assay [5]; 5.22 µM (active) in [7]; 6.57 µM (active) in [8]; 14.7 µM (active) in [10]; 2.61 µM (active) in assay [2]; 2.93 µM (active) in assay [11]. The Potency in [4] was 5.22 µM (active); in [12], 5.85 µM (active); in assay [13], 11.8 µM (active). The Potency entry in [6] and in assay [9] was “inactive” each time.
Take `CCOC(=O)[C@@H](N)Cc1ccc(-c2cc(O[C@H](c3ccc(Cl)cc3-n3ccc(C)n3)C(F)(F)F)nc(N)n2)cc1`: the Potency in [5] is 23.3 µM (active); in [7], 23.3 µM (active); in assay [2], 14.7 µM (active). For the same compound, the Potency entry in assay [6], in assay [1] and in assay [9] was “inactive” each time.
`CC(C)c1cc(C(C)C)c(CC(=O)NS(=O)(=O)Oc2c(C(C)C)cccc2C(C)C)c(C(C)C)c1`: the Potency in assay [14] is 7.84 µM (active).
`O=C(O)C[C@H](O)C[C@H](O)C=Cc1c(C2CC2)nc2ccccc2c1-c1ccc(F)cc1`: the Potency in [6] is 1.47 µM (active); in [7] it was 2.93 µM (active); in assay [10], 1.65 µM (active); in assay [2] it was 4.65 µM (active); in assay [3] it was 11.7 µM (active); in assay [11] it was 3.69 µM (active). Further, the figures for the Potency in [4], in [15] and in assay [13] were 2.33 µM (active), 10.4 µM (active) and 1.32 µM (active), respectively. The Potency entry in assay [9] is “inactive”.
With `O=C1NC(=O)[C@@H](c2cn3c4c(cccc24)CCC3)[C@H]1c1c[nH]c2ccccc12`, the Potency was 2.08 µM (active) in assay [6]; 1.85 µM (active) in assay [16]; 0.827 µM (active) in assay [7]; 1.17 µM (active) in assay [8]; 1.17 µM (active) in [10]; 0.928 µM (active) in assay [12].
Regarding `Cc1cnc(Nc2ccc(CN3CCOCC3)cc2)nc1Nc1cccc(S(=O)(=O)NC(C)(C)C)c1`, the Potency in [5] was 14.7 µM (active); in [16], 4.65 µM (active); in assay [7], 3.29 µM (active); in assay [8] it was 4.14 µM (active); in assay [10], 4.65 µM (active); in [2] it was 5.22 µM (active). Moreover, the Potency in assay [11] is 9.27 µM (active); in [12] it was 9.27 µM (active); in assay [15] it was 5.22 µM (active); in assay [13], 5.26 µM (active).
As for `Cn1c(Nc2ccc(C(F)(F)F)cc2)nc2cc(Oc3ccnc(-c4ncc(C(F)(F)F)[nH]4)c3)ccc21`, the Potency was 18.5 µM (active) in assay [5]; 16.5 µM (active) in assay [17]; 4.65 µM (active) in [16]; 0.928 µM (active) in [7]; 13.1 µM (active) in [8]. Further, the Potency result in [1] and in assay [11] was “inactive” each time.
For `O=C1c2c(O)cccc2[C@@H]([C@@H]2O[C@H](CO)[C@@H](O)[C@H](O)[C@H]2O)c2cc(CO)cc(O)c21`, the Potency entry in assay [5], in assay [6], in assay [9], in assay [2], in assay [12] and in [15] was “inactive” in each case. Also, in assay [13], the Potency entry was “inactive”.
For the compound `CNC(=O)Nc1ccc(-c2nc(N3CC4CCC(C3)O4)c3cnn(C4CCC5(CC4)OCCO5)c3n2)cc1`, the Potency in [5] is 0.585 µM (active); in [1], 1.04 µM (active); in assay [16] it was 0.104 µM (active); in assay [7], 0.369 µM (active); in assay [8], 0.0329 µM (active); in assay [10] it was 0.522 µM (active). For the same compound, the Potency is 0.131 µM (active) in [2]; 0.522 µM (active) in [3]; 0.233 µM (active) in assay [11]; 1.31 µM (active) in assay [12]; 3.29 µM (active) in [15]; 1.32 µM (active) in [13].
On to `O=C1NC(=O)C(=Cc2ccc3nccc(-c4ccncc4)c3c2)S1`, for which the Potency was 8.27 µM (active) in [6]; 1.04 µM (active) in assay [8]; 2.61 µM (active) in [10]; 2.61 µM (active) in [2]; 7.37 µM (active) in [3]; 2.93 µM (active) in assay [12]. The Potency in [15] is 7.37 µM (active); in assay [13], 4.18 µM (active). Further, the Potency result in [17] and in [7] was “inactive” in each case.
On to `COc1ccc(S(=O)(=O)Nc2cc(-c3c(O)ccc4ccccc34)c(O)c3ccccc23)cc1`, for which the Potency result in the assay with Furin (Homo sapiens) is “inactive”. Also, in assay [14], the Potency was 19.2 µM (active).
Regarding `c1cc(N[C@@H]2CCNC2)nc(-c2cnc3ccc(-c4cn[nH]c4)cn23)c1`, the Potency (with Furin (Homo sapiens); in assay [14]) was 24.1 µM (active) each time.
In the case of `C[C@@H](NCc1cc2ccccc2[nH]1)c1cccc2ccccc12`, in assay [14], the Potency entry is “inactive”.
Take `NC(=O)Nc1cc(-c2ccc(CN3CCOCC3)cc2)sc1C(N)=O`: the Potency in assay [16] was 18.5 µM (active); in assay [7], 0.414 µM (active); in assay [8] it was 3.69 µM (active); in assay [10], 11.7 µM (active); in [2], 13.1 µM (active); in [12], 13.1 µM (active). The Potency in [13] was 14.8 µM (active).
For the compound `CCCCCCCCc1ccc(CCC(N)(CO)CO)cc1`, in assay [18], the compound was called inactive. Besides, the Potency result in assay [14] is “inactive”.
